In PubChem BioAssay AID1628 (Sanford-Burnham Center for Chemical Genomics, 2009):
Among all 190,000 compounds or so, about 930 (0.49%) were called active. The list shows a part of the results. Entries with a potency or affinity are not part of this list. Unmarked numbers belong to inactive results.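 Rule for the calls: active = z-score of insulin promoter reporter brightness in nuclei below -3 at 5 µM, with at least 500 cells counted; inconclusive = wells with under 500 cells, flagged as toxic or sparse; inactive = the rest.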

experiment: decrease of insulin promoter-GFP reporter – imaging, high-content screening, mouse beta cells (AID 1628); details: MIN6 insulin promoter GFP reporter, at 5 µM, active compounds read low

| SMILES | z-score |
| --- | --- |
| CCn1c(Cn2nnc(-c3ccccc3)n2)nnc1SCC(=O)Nc1ccc(C(C)=O)cc1 | 4.86 |
| Cc1cc(SCCOc2ccccc2)nc(N)n1 | 3.13 |
| CC1CCN(S(=O)(=O)c2ccc3c(c2)c(=O)c(C(=O)N2CCCCC2)cn3C)CC1 | 4.9 |
| CNC(=S)Nc1ccc([N+](=O)[O-])cc1 | 4.22 |
| Cn1c(SCC(=O)NC2CCCCCC2)nnc1-c1cccs1 | 2.42 |
| O=C1c2cccc3c(N4CCCCC4)ccc(c23)C(=O)N1c1ccc(O)cc1 | 6.1 |
| CCOCCCNc1nc2c(C)cccn2c(=O)c1/C=C1\SC(=S)N(C(C)CC)C1=O (stereo unspecified) | 17.6 |
| COc1cc(C)nc(N2CCCC(C(=O)Nc3cccc(Cl)c3C)C2)n1 (stereo unspecified) | 3.87 |
| CCN1CC=C2C(C#N)=C(N)C(C#N)(C#N)C(CCc3ccccc3)C2C1 (stereo unspecified) | 13.8 |
| Cc1nc(CN(C)C(=O)c2cc(COc3ccc4ncccc4c3)on2)cs1 | -5.59 (active) |
| CC(C)(C)c1ccc(C(=O)c2c[nH]c(C(=O)NCC3CCCO3)c2)cc1 (stereo unspecified) | -4.57 (active) |
| N#C/C(=C/c1ccc(N2CCCCC2)o1)C(=O)NCCc1c[nH]c2ccccc12 | 17.5 |
| Cc1ccc(C(=O)NCCCn2ccnc2)cc1[N+](=O)[O-] | 5.54 |
| CC1(C#CC[N+]2(C)CCCCC2)CCC2C(O1)c1ccccc1OC2(C)C (stereo unspecified) | 3.38 |
| Cc1ccc(CN=Cc2[nH]c3ccc(Br)c(Cl)c3c2O)cc1 | 9.43 |
| COC(=O)c1c(NC(=O)CN2CCN(Cc3ccc4c(c3)OCO4)CC2)sc(C)c1C | -5.05 (active) |
| CCCOc1ccc2ccccc2c1/C=N/n1c(C)nnc1-n1nc(C)cc1C | -4.98 (active) |
| O=C(Nc1ccc(N2CCCCC2)cc1)c1cccnc1 | 3.44 |
| CC(=O)Oc1ccc2c(=O)c(-c3ccccc3)c(C)oc2c1 | -0.21 |
| CCN(CC)c1ccc2cc(C#N)c(=O)oc2c1 | 4.24 |
| CCCCc1c(C)nn(-c2nnc3c4ccccc4n(CC)c3n2)c1C | -3.04 (active) |
| Cc1cc(-c2nc3ncccc3o2)ccc1N | 1.34 |
| CS(=O)(=O)N(CCc1ccccc1)CC(=O)N1CCN(Cc2ccccc2)CC1 | 0.33 |
| Cc1cc(SCC(=O)N2CCCC2)nc2ccccc12 | -0.89 |

| SMILES | z-score |
| --- | --- |
| CCC(c1nnnn1CCc1ccccc1)N(Cc1ccco1)Cc1cc2cc(C)cc(C)c2[nH]c1=O (stereo unspecified) | -3.35 (active) |
| S=C(Nc1ccc(Nc2ccccc2)cc1)Nc1ccccn1 | -3.32 (active) |
| Cn1c(N)cc(=O)n(Cc2ccccc2)c1=O | -5.18 (active) |
| CCOc1cc(/C=C/C(=O)Nc2ccc(C(=O)NCCN(CC)CC)cc2)ccc1OCC(C)C | -4.98 (active) |
| COc1ccc(NC(=O)CCC(=O)OCc2ccc(Br)cc2)cc1 | -5.13 (active) |
| CC1=Nc2ccccc2/C1=C/c1sc(=S)n(-c2cccc(C(=O)O)c2)c1O | 3.2 |
| C=CCNC(=O)/C(=C\c1ccc(Br)cc1)NC(=O)c1ccccc1OC | 3.42 |
| COC(=O)c1cn(NC(=O)/C=C/c2cc(OC)ccc2OC)c(=O)c2ccccc12 | -3.15 (active) |
| Cc1cc(C)n(-c2ccc(C(=O)OCC(=O)N(CC(C)C)C3CCS(=O)(=O)C3)cc2)n1 (stereo unspecified) | 3.33 |
| C=C(C)Cn1c(CCCNC(=O)CC)nc2ccccc21 | 0.76 |
| COCCN(CCOC)Cc1c(C)[nH]c2c(C)c(C)ccc2c1=O | 0.72 |
| COc1ccc2cc(C(c3nnnn3C(C)(C)C)N3CCc4ccccc4C3)c(=O)[nH]c2c1 (stereo unspecified) | -5.1 (active) |
| COc1ccc(CNC(=O)CN2CCC(C(=O)c3ccc(OC)cc3)CC2)cc1 | 1.22 |
| c1ccc(CCn2nnnc2C(c2cccs2)N2CCN(Cc3ccc4c(c3)OCO4)CC2)cc1 (stereo unspecified) | -4.21 (active) |
| CCOc1cc([N+](=O)[O-])cc2c1C(=O)Nc1ccccc1O2 | 5.94 |
| Cn1c(CNc2nc3ccccc3n2C)nc2ccccc21 | 1.15 |
| CCSc1nc2c(c(=O)[nH]c(=O)n2C)n1C | -1.45 |
| O=C1/C(=C/c2c[nH]c3ccccc23)CCC/C1=C\c1c[nH]c2ccccc12 | 4.59 |
| CCOC(=O)/C(C#N)=C/C=C1\C=Cc2ccccc2N1CC | 4.84 |
| CC(C)NC(=O)N1CCN(c2ccncc2S(=O)(=O)N2CCOCC2)CC1 | 5.83 |
| CCN1CCc2c(sc(NC(=S)NC(=O)c3ccc(Cl)cc3)c2C(N)=O)C1 | 3.92 |
| Cc1cccc(-n2nnc(C(=O)NCc3ccccc3Cl)c2N)c1 | 1.52 |
| Cc1ccc(OCC2Cn3c(nc4c3c(=O)n(C)c(=O)n4C)O2)cc1 (stereo unspecified) | -6.54 (active) |
| COc1ccc(CNC(=O)/C=C/c2ccco2)cc1OC | 1.08 |

| SMILES | z-score |
| --- | --- |
| CC1CCc2nc3ccccc3c(C(=O)OCC(=O)N3CCc4ccccc43)c2C1 (stereo unspecified) | -7.27 (active) |
| CCc1ccc(NC(=S)NCC2CCCN2CC)cc1 (stereo unspecified) | 3.74 |
| CNC(=O)c1ccc(-c2sc3nc(N4CCOCC4)c4c(c3c2N)CC(C)(C)OC4)o1 | 3.23 |
| CN(C)c1ccc(/C=C2\SC(=O)N(CC(O)Cn3c4ccccc4c4ccccc43)C2=O)cc1 (stereo unspecified) | 3.6 |
| CCCNc1nc2c(c(=O)n(C)c(=O)n2C)n1CCc1ccccc1 | -5.56 (active) |
| CCOc1ccc2c(c1)C(C)=CC(C)(C)N2S(=O)(=O)c1ccc(C)cc1 | -3.31 (active) |
| Cc1csc(NC(=O)CN(C)S(=O)(=O)c2cccc3cccnc23)n1 | 3.05 |
| COc1ccc(C(=O)Nc2ccc(S(=O)(=O)Nc3nccnc3OC)cc2)cc1OC | -3.5 (active) |
| N#C/C(=C\c1ccc(N2CCOCC2)o1)c1ccccc1 | 4.39 |
| O=C1S/C(=C\c2ccc(N3CCOCC3)o2)C(=O)N1c1ccccc1 | 12.7 |
| Cc1ccc(NC(=O)/C=C/c2ccc([N+](=O)[O-])s2)cc1 | 16.6 |
| COc1ccccc1N1C(=O)CC(Sc2n[nH]c(-c3cccc(C)c3)n2)C1=O (stereo unspecified) | -5.2 (active) |
| CC(=O)c1c(N2CCOCC2)[nH]c(-c2ccccc2)nc1=S | 7.72 |
| Cc1ccc2nc(/C(C#N)=C\c3ccc(N4CCOCC4)o3)[nH]c2c1 | 15.9 |
| C=CCN1C(=O)/C(=C\C=C2\N(C)c3ccccc3C2(C)C)SC1=S | 15.4 |
| CN(C)S(=O)(=O)c1ccc(N2CCN(S(=O)(=O)c3ccc(F)cc3)CC2)c(Cl)c1 | -3.39 (active) |
| COc1cc([N+](=O)[O-])ccc1-c1ccc(/C=N/NC(N)=O)o1 | 3.33 |
| COc1ccc(Cn2c(=O)sc3ccccc32)cc1OC | -3.63 (active) |
| COc1ccc(C2CC(=O)N(CCCN(C)CCc3ccc(OC)c(OC)c3)C2)cc1 (stereo unspecified) | 1.63 |
| COC(=O)c1cc(CSc2nc3ccc(C)cc3[nH]2)oc1C | -3.9 (active) |
| Cc1cc(NC(=O)C2CC(=O)OC2c2ccccc2)no1 (stereo unspecified) | -4.4 (active) |
| C=CCn1c(SCC(=O)Nc2cc3oc4ccccc4c3cc2OC)nnc1-c1cnccn1 | -3.06 (active) |
| CC(=O)Nc1ccc(Nc2c3ccccc3nc3ccccc23)cc1 | -3.01 (active) |
| Cc1ccc2[nH]c(-c3ccccc3)c(CN(C)C)c(=O)c2c1 | 4.17 |

| SMILES | z-score |
| --- | --- |
| COC1=CCC2([N+](=O)[O-])CN(CCO)CC1([N+](=O)[O-])C2 (stereo unspecified) | 3.03 |
| O=C(c1cccc([N+](=O)[O-])c1)N1CCCN(C(=O)c2cccc([N+](=O)[O-])c2)CC1 | -7.17 (active) |
| CCCCn1c(O)c(/C=C/C=C/C=Nc2ccccc2)sc1=S | 4.72 |
| COc1ccc(N(CC(=O)Nc2cc(OC)ccc2OC)S(C)(=O)=O)cc1 | 0.8 |
| CCCCN(CC)S(=O)(=O)c1ccc(C(=O)N(CCCN(C)C)c2nc3cc(C)cc(C)c3s2)cc1 | -3.82 (active) |
| O=C(OCC(=O)c1ccc[nH]1)c1ccccc1 | 2.07 |
| CCCNC(=O)c1cc(OC)c(OC)cc1[N+](=O)[O-] | -4.31 (active) |
| c1ccc(N2CCN(c3nc(NCc4ccco4)c4ccccc4n3)CC2)cc1 | -3.05 (active) |
| Cc1ccc(/C=C/C(=O)O)cc1S(=O)(=O)NCCO | -4.14 (active) |
| CCO[C@@H]1OC(C(=O)Nc2ccccc2)=C[C@H](c2ccc(C(F)(F)F)cc2)[C@H]1CCCO | -3.04 (active) |
| Cc1ccccc1N=Nc1c(C)[nH]n(C(N)=S)c1=O | -9.54 (active) |
| c1ccc(CSc2ccc(-c3ccccn3)nn2)cc1 | 4.07 |
| CC(C)(C)c1nc2ccccc2c2nnc(SCC(=O)NCc3ccco3)n12 | 1.35 |
| COc1cccc(C2=N/C(=C\N(C)C)C(=O)O2)c1 | 0.86 |
| COc1ccc(NC(=O)CSc2ncccc2C(=O)OC(C)C)cc1OC | -5.26 (active) |
| Cc1sc2nc(-c3cccs3)nc(N3CCCN(C)CC3)c2c1C | -3.73 (active) |
| CCc1nnc(NC(=O)CSc2ccc(-c3cccs3)nn2)s1 | 1.38 |
| O=C(NN=C1CCN(Cc2ccccc2)CC1)c1cc(Br)ccc1O | 1.47 |
| O=C(/C=C/c1ccc2ccccc2n1)c1cc(Br)ccc1O | 4.36 |
| CC1=C(C(=O)OCc2ccccc2)C(c2ccccc2)NC(=O)N1CCCCCC(=O)O (stereo unspecified) | -5.52 (active) |
| Cn1c(=O)c(N)c2c3c(c(Br)ccc31)C(=O)c1ccccc1-2 | 16.9 |
| COc1cc(OC)c2cc(C(=O)N/N=C/c3cccc(OC)c3O)[nH]c2c1 | -3.6 (active) |
| COc1cccc(/C=N/NC(=O)c2c(C)nc3ccc(Br)cn23)c1O | -4.47 (active) |
| CCOc1cc2[nH]c(=O)n(CCC(=O)NCCc3ccc(OC)c(OC)c3)c(=O)c2cc1OCC | 1.44 |
